A selection: hits, their analogues and other compounds. The true share with any hit is near 0.92%.
RECQ1 helicase: qHTS Assay for Inhibitors of RecQ-Like Dna Helicase 1 (RECQ1); ATP-dependent DNA helicase Q1 (Homo sapiens), P46063; RECQ1 DNA unwinding, red fluorescence kinetic read; Potency, µM (doses to about 57.3 µM), for inactives: at the highest dose activity, negative = inhibition, usual class: inhibitors; hit rate 0.54% among 240,000; AID 2549, 2010;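 also: plate controls were vehicle for no effect and no enzyme for full effect; nearly all actives have a fitted effect of over 30% in size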
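50 nM RECQ1T1 preincubated 15 min with compound in Tris pH 8.0 buffer with MgCl2, DTT, Tween-20 and 2.5 ug/ml poly(dI-dC); started with 200 nM TAMRA/BHQ-2 forked duplex and 2 mM ATP. Unwinding read as fluorescence (525/598 nm), two reads 2 h apart.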
BLM inh-1: qHTS Assay for Inhibitors of Bloom's syndrome helicase (BLM); Potency, µM (doses to about 56.1 µM), for inactives: at the top dose activity change, negative = inhibition, most hits filed as inhibitors; recombinant BLM DNA unwinding, fluorescence dequenching; AID 2528, 2010; hit rate 0.2% among 350,000; RecQ-like DNA helicase BLM (Homo sapiens), P54132;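 also: plate controls were vehicle for no effect and no enzyme for full effect; nearly all actives have a fitted effect of over 35% in size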
FEN1 inhibitor: qHTS Assay for the Inhibitors of Human Flap endonuclease 1 (FEN1) | P39748 | Recombinant FEN1 flap cleavage, fluorescence, 15 min | Potency, µM (doses to about 114 µM), for inactives: at the highest dose activity change, negative = inhibition, hits mostly inhibitors | hit rate 0.35% among 390,000; also: nearly all actives have a fitted effect of over 65% in size
Target sequence (P39748 whole entry, looked up): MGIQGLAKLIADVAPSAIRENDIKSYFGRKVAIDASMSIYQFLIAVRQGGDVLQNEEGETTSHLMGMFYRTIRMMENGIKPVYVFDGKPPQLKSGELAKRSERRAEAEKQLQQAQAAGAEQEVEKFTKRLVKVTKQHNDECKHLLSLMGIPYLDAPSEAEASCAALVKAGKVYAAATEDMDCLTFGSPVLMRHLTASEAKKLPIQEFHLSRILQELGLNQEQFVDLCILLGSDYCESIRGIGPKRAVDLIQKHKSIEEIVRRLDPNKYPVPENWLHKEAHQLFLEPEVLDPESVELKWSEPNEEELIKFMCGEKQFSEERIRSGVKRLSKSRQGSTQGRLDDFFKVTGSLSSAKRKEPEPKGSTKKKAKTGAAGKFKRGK
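In this screen, 50 nM flap DNA substrate was added to 10 nM FEN1 pretreated with compound for 15 min at room temperature; cleavage was followed with reads at 0 and 15 min, and Hill fitting gave concentration–response parameters.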
TDP1 inh: qHTS Assay for Inhibitors of Tyrosyl-DNA Phosphodiesterase (TDP1); Tyrosyl-DNA phosphodiesterase 1 (Homo sapiens), Q9NUW8; recombinant TDP1, AlphaScreen DNA substrate cleavage; Potency, µM (titrated, usually from 130 µM), for the others: at the top dose activity change, negative = inhibition, hits mostly inhibitors; hit rate 0.28% among 350,000; AID 485290, 2010; also: nearly all actives have a fitted effect of over 40% in size
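Compounds were preincubated with Tdp1 (1 nM final) for 15 min at room temperature before substrate (15 nM final) started a 5 min reaction; beads (10 ug/ml final) were then added for 10 min before AlphaScreen detection.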
APE1 inh: qHTS Assay for Inhibitors of the Human Apurinic/apyrimidinic Endonuclease 1 (APE1) | hit rate 0.35% among 350,000 | Potency, µM (highest dose often 65.8 µM), for the others: at the top dose activity change, negative = inhibition, hits mostly inhibitors | recombinant APE1, TAMRA/BHQ-2 abasic DNA cleavage fluorescence | DNA repair nuclease/redox regulator APEX1 (Homo sapiens), P27695;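 also: plate controls were vehicle for no effect and reference inhibitor for full effect; nearly all actives have a fitted effect of over 55% in size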
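Enzyme (0.75 nM final) and test compound are incubated 15 min at room temperature before adding 50 nM quenched THF abasic-site duplex. Cleavage dequenches TAMRA, followed at 525/598 nm over three reads one minute apart.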
BLM inh-2: qHTS Confirmation Assay for Inhibitors of Bloom's syndrome helicase (BLM); shares compounds with BLM inh-1; Potency, µM, for the others: max response, negative = inhibition, usual class: inhibitors; hit rate 40% among 220; BLM DNA unwinding, fluorescence quenching, biochemical;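 also: strand separation dequenches TAMRA so unwinding raises red fluorescence; series mostly up to about 69 µM; nearly all actives have a fitted effect of over 45% in size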
* hit, by the source's call; [ ] = remark or other dose. Calls follow the shape of the dose curve; as a rule, active = well fitted curve in the direction sought with a large enough effect; inconclusive = small, poorly fitted or top-dose-only effect, or another doubt; inactive = no such curve, though single readings can be large; an effect the other way counts as inactive or inconclusive. Unless noted, % is scaled to controls: 0 for no effect and ±100 for the full control effect; potency is read from the fitted curve at half-maximal effect.

For Cn1c(SCC(=O)c2cc(Cl)c(Cl)s2)nnc1-c1ccco1 the results were RECQ1 helicase -6%, BLM inh-1 13µM*, FEN1 inhibitor -21%, TDP1 inh 0%, APE1 inh 2% and BLM inh-2 inconclusive.
Screening COc1cccc(C2/C(=C(\O)c3ccc4c(c3)OCCO4)C(=O)C(=O)N2CCN(C)C)c1 (configuration not stated) returned RECQ1 helicase inactive, BLM inh-1 8.9µM*, FEN1 inhibitor 6%, TDP1 inh 0%, APE1 inh inconclusive and BLM inh-2 -7%.
`CCc1c(C)sc2c1CCN(Cc1ccccc1)C2c1ccccc1` (configuration not stated) gave BLM inh-1 3%, FEN1 inhibitor 7% and TDP1 inh -1%.
`Cc1cccc(Nc2nn3c(=O)c4cc5c(cc4nc3s2)OCO5)c1` gave BLM inh-1 11µM*, FEN1 inhibitor 4% and BLM inh-2 10µM*.
`O=C(CCl)Nc1ccccc1Sc1ccc(Cl)cc1` gave RECQ1 helicase inactive, BLM inh-1 16µM*, FEN1 inhibitor -3%, TDP1 inh -6%, APE1 inh 9% and BLM inh-2 11µM*.
For O=C(/C=C/c1ccccc1Cl)Nc1ccc2c(c1)C(=O)NC2=O the results were RECQ1 helicase -23%, BLM inh-1 32µM*, FEN1 inhibitor -28%, TDP1 inh -11%, APE1 inh 13µM* and BLM inh-2 inconclusive.
For CCOc1ccc(CN(C(=O)/C=C/c2ccco2)C2CCS(=O)(=O)C2)cc1 (configuration not stated) the results were BLM inh-1 -10%, FEN1 inhibitor -7%, TDP1 inh 4% and APE1 inh 3%.
`O=C1C(Cl)=C(NCCN2CCOCC2)C(=O)c2ncccc21` gave RECQ1 helicase inconclusive, BLM inh-1 5µM*, TDP1 inh 5%, APE1 inh inconclusive and BLM inh-2 5.8µM*.
Screening CC(NC(=O)COC(=O)c1cc(NS(=O)(=O)c2ccc(Cl)c([N+](=O)[O-])c2)ccc1O)C1CC2CCC1C2 (configuration not stated) returned RECQ1 helicase -9%, BLM inh-1 -15%, FEN1 inhibitor -17%, TDP1 inh 7% and APE1 inh -12%.
Screening COc1ccc2c(c1)Cc1sc(NC(=O)c3cccnc3)nc1-2 returned RECQ1 helicase -2%, BLM inh-1 18µM*, FEN1 inhibitor -1%, TDP1 inh 2%, APE1 inh inconclusive and BLM inh-2 inconclusive.
CC[C@@H](CO)NCCN[C@@H](CC)CO was read as APE1 inh 12%[21 µM].
`COc1ccc(/C=C2/SC(=O)N(CCC(=O)Nc3ccc(C)cc3)C2=O)cc1OC` gave RECQ1 helicase inactive, BLM inh-1 3%, TDP1 inh 4% and APE1 inh 2%.
Screening COc1ccc(OC)c(NC(=O)COC(=O)c2cc3c(s2)CCC3)c1 returned RECQ1 helicase inconclusive, BLM inh-1 16µM*, FEN1 inhibitor inconclusive, TDP1 inh 2.8µM*, APE1 inh 12% and BLM inh-2 18µM*.

Screening data (PubChem BioAssay)
